About 83,000 compounds went through this panel and 20% of them were active in at least one assay; those are over-represented in the sample as a whole.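 Step 1: grow cells in 96-well plates. Step 2: add test compound at a single concentration. Step 3: incubate 48 h. Step 4: record percent growth.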 Unmarked numbers belong to inactive results. Calls of active or inactive are those of the source.

The test system of this assay is SK-MEL-28 melanoma. Description: NCI-60 one-dose screen, 48 h (100 = growth as untreated, 0 = no growth, -100 = all killed). The following applies: 10 µM unless noted. As for the experimental part:
Growth inhibition of the SK-MEL-28 human tumor cell line is measured as a screen for anti-cancer activity. Cells are grown in 96 well plates and exposed to the test compound for 48 hours. Compounds are tested at a single concentration, which is 10^-5 M for most compounds. The reported endpoint is percent growth (GI% or GIPRCNT), where numbers from 0 - 100% represent growth inhibition, and numbers from -100% - 0 represent cell death. For example, a value of 40 represents 60% growth inhibition. A value of 0 means no net growth occurred over the course of the experiment. A value of -40 indicates 40% of cells at the beginning of the experiment died by the end of the experiment. A value of -100 means all cells are dead at the end of the experiment.
NCI-60 Human Tumor Cell Lines Screen was performed using the standard one-dose NCI protocol, which is described in more detail at https://dtp.cancer.gov/discovery_development/nci-60/default.htm.
Compounds with GIPRCNT values below 10 were considered active. Activity score was based on GIPRCNT using the following formula: […]
Score is 0 for GIPRCNT values of 100 or above, 50 for GIPRCNT values of 0, and 100 for GIPRCNT values of -100.
For `N#Cc1c2c(nn(-c3ccccc3)c1=O)C(O)=C([N+](=O)[O-])C(c1ccccc1)C2` (stereo not given), the growth is 96.4%.

Turning to `COc1ccc(-c2csc(C3=C(O)CN(CCCN4CCCC4=O)C3=N)n2)cc1OC`, the growth is 124%.

`CC(CCc1ccc(Cl)c(Cl)c1)NCc1ccc(C(C)(C)C)cc1` (stereo not given): the growth is 91.9%.

As for `O=[N+]([O-])c1ccc(OCCO)cc1`, the growth was 114%.

Turning to `O=c1c2c3c(sc2n2c(-c4cn(-c5ccccc5)nc4-c4ccc(Cl)cc4)nnc2n1Cc1ccccc1)CCCC3`, the growth was 105%.

On to `COc1ccc(-c2nc3ccc4[nH]ncc4c3c3c2CCCC3)cc1B(O)O`, for which the growth is 68.1%.

On to `O=C(CC(SCc1ccccc1)c1ccccc1)c1ccccc1` (stereo not given), for which the growth was 105%.

In the case of `O=C(NCCCNc1cc(-c2cn(-c3ccccc3)nc2-c2cccc(O)c2)ccn1)c1ccccc1`, the growth was 4.17% (active).

On to `O=C(NC(Cc1nnc2n(Cc3ccccc3)c(=O)c3c4c(sc3n12)CCCC4)c1ccc(Cl)cc1)c1ccccc1` (stereo not given), for which the growth is 103%.

In the case of `NC1=NCc2nc3ccccc3c(=O)n2C1`, the growth was 117%.

As for `O=C(NCCCNc1cc(-c2cn(-c3ccccc3)nc2-c2cccc(O)c2)ccn1)c1ccc(F)cc1`, the growth was -34.8% (active).

For `CC1OC(O[C@H]2/C=C/C=C/C=C/C=C/C=C/C=C/C=C/[C@H](C)[C@@H](O)[C@@H](C)[C@H](C)OC(=O)CC(O)CC(O)CCC(O)C(O)CC(O)C[C@]3(O)C[C@H](O)C(C(=O)O)C(C2)O3)C(O)[C@H](N)C1O` (stereo not given in full), the growth was -65.8% (active).

With `NC(=O)c1ccc[n+](Cc2ccc(Cl)cc2Cl)c1`, the growth was 108%.

With `COc1ccc(C2=NN(C(=O)c3cc(OC)c(OC)c(OC)c3)C(c3ccc(Cl)cc3)C2)cc1OC` (stereo not given), the growth is 46.1%.

`COc1ccc2c(c1)C(=O)/C(=C/c1ccc(OCC(=O)Nc3nccs3)cc1)O2`: the growth was 103%.

In the case of `COc1cccc(-c2nc3sccn3c2/C=C/C(=O)c2ccc(C(F)(F)F)cc2)c1`, the growth is 83.6%.

Regarding `CCCCNC(=O)Oc1ccc2c(=O)c3sc4c(=O)c5ccccc5c(=O)c4c3c(=O)c2c1`, the growth is -73.3% (active).

For `COc1cc(-c2nc(N3CCN(C)CC3)c3ccccc3n2)cc(OC)c1OC`, the growth is 59.5%.

Turning to `Cc1c(C(=O)NC(Cc2ccccc2)C(O)C(=O)NCc2ccc(F)cc2)[nH]c2ccccc2c1=O` (stereo not given), the growth was 107%.

Consider `Clc1cc(Cl)cc(Nc2ccc3cc(OCCCN4CCOCC4)ccc3n2)c1`, for which the growth is 27.8%.

For the molecule `CCN(CC)c1ccc2nc3c4ccccc4c(=NC(=O)c4ccccc4-c4c5ccc(N(CC)CC)cc5[o+]c5cc(N(CC)CC)ccc45)cc-3oc2c1`, the growth is 97.4%.

As for `O=C(NC(CSSCC(NC(=O)c1ccccc1)C(=O)O)C(=O)O)c1ccccc1` (stereo not given), the growth is 118%.

For `C=C1C(=O)O[C@H]2[C@H]1CC/C(CNC(=O)/C=C/c1ccc(Cl)cc1Cl)=C\CC[C@@]1(C)O[C@@H]21`, the growth is -68.2% (active).

Take `COc1cc(/C=C2\C(=O)ON=C2C)cc(OC)c1OC`: the growth is 103%.

On to `N#Cc1c(-c2ccccc2)cc(-c2ccc(Nc3nc(Nc4ccc(F)cc4)nc(Nc4ccc(F)cc4)n3)cc2)nc1N`, for which the growth was 90.1%.

With `CNC(=O)NCC1OC(n2cnc3c(NC(=O)Nc4ccccc4)ncnc32)C(O[Si](C)(C)C(C)(C)C)C1CC(=O)N(C)OC` (stereo not given), the growth was 7.73% (active).

Turning to `Cc1ccc(C(=NN=C(N)N)c2ccc(C)cc2)cc1`, the growth is 21.4%.

`CC/C=C\CCC/C=C1/C(=O)C=C[C@@H]1C/C=C\CCCC(=O)O`: the growth was 87.1%.

For the molecule `NC(=S)Nc1cccc(O)c1`, the growth was 110%.

For the molecule `Cc1ccc(C2SCC(=O)N2Cc2ccccc2)cc1` (stereo not given), the growth was 106%.

Turning to `C[n+]1cc2c3c(ccc2c2ccc4cc5c(cc4c21)OCO5)OCO3`, the growth was -92.1% (active).

Turning to `COc1ccc(-c2csc(C3=C(O)CN(C(C)C)C3=N)n2)cc1OC`, the growth was 123%.

`C=CCn1c(C)nc2cc(Nc3nc(N4CCCC4)nc4ccccc34)ccc21`: the growth is 80.1%.

For the molecule `COc1cc(OC)cc(C2CC(=O)Nc3c2c(C)nn3-c2nc3ccccc3[nH]2)c1` (stereo not given), the growth was 38.1%.

On to `COC(=O)[C@]12CC[C@@H](C)[C@H](C)[C@@H]1C1=CC[C@@H]3[C@@]4(C)C(C=O)=C[C@@](C)(COC(=O)c5ccco5)[C@@H]4C(=O)C[C@@]3(C)[C@]1(C)CC2`, for which the growth was 24.9%.

Take `Cc1ccc2c(c1)Sc1c(ccc3ccccc13)N2`: the growth was 84.7%.

In the case of `CC(C)Sc1nc(NNC(N)=S)c(C#N)c(-c2ccc(F)cc2)n1`, the growth is 113%.

In the case of `O=[N+]([O-])c1ccc(N2c3ccncc3Sc3ccncc32)cc1`, the growth was 115%.

Consider `c1csc(-c2c3ccc(=[N+]4CCCCC4)cc-3oc3cc(N4CCCCC4)ccc23)c1`, for which the growth was -66.4% (active).

As to `CS(=O)c1cccc(-c2ccc3nc(N)n(-c4ccc(C(F)(F)F)cc4)c(=O)c3c2)c1` (stereo not given), the growth was 114%.

The values above are taken from PubChem BioAssay (NCI).
